The panel holds about 83,000 compounds, 20% with a hit somewhere; the sample as a whole holds those more often.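 Testing used 96-well plates and a 48-hour single-concentration exposure. Example: -40 means 40% of the starting cells died.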 A number with no mark means an inactive call. Activity calls are given as the source filed them. Rule for the calls: active = growth percent below 10; inactive = the rest.
Each compound was assayed on HL-60(TB) leukemia (assay: NCI-60 one-dose screen, 48 h (100 = growth as untreated, 0 = no growth, -100 = all killed)). Conditions: 10 µM unless noted.
For `NC1=NC(=O)NC1(c1ccccc1)c1ccccc1`, the growth was 98.4%.
`Oc1ccc(/C=C/c2ccc(O)cc2)cc1` gave a growth of 43.6%.
For `COc1c(C(C)=O)c(OCCCCOc2c(C(C)=O)c(OC)c3ccoc3c2OC)c(OC)c2occc12`, the growth was 57.4%.
`O=S1(=O)NCCN1CCNc1nccc(-c2c(-c3cccc(O)c3)nc3sccn23)n1` showed a growth of 111%.
With `O=[N+]([O-])c1ccc(C(c2ccccc2)c2ccccc2)cc1` the growth was 79.3%.
With `Nc1ncnc(Nc2ccc(C(F)(F)F)cc2)n1` the growth was 89.2%.
`Clc1ccc(-c2cnc3nonc3n2)s1` was tested, and the growth was 29%.
`CCCCCCCCCCCCCCn1cc(C2=C(c3coc4ccc(OC)cc34)C(=O)NC2=O)c2ccccc21` was tested, and the growth was 129%.
In the case of `C=C(C)[C@@H]1CC[C@]2(C(=O)N3CCNCC3)CC[C@]3(C)[C@H](CC[C@@H]4[C@@](C)(CCC(=O)N5CCNCC5)[C@H](C(=C)C)CC[C@]43C)[C@@H]12`, the growth is reported as 61%.
Work on `Cc1cc2c3c(cccc3c1)C(=O)c1ccccc1-2` yielded a growth of 101%.
Work on `[2H]C([2H])([2H])Oc1ccc(/C=C/C(=O)/C=C(/C=C/c2ccc(OC([2H])([2H])[2H])c(OC([2H])([2H])[2H])c2OC([2H])([2H])[2H])OB(F)F)c(OC([2H])([2H])[2H])c1OC([2H])([2H])[2H]` yielded a growth of 52.3%.
`O=C1NC(=S)S/C1=C\c1cccc([N+](=O)[O-])c1` gave a growth of 83.8%.
In the case of `CN(C)c1ccc(C(=O)c2ccc(N(C)C)c(N)c2)cc1N`, the growth is reported as 7.38% (active).
`CC(C)(C)c1nc(-c2ccc(O)c(O)c2)cs1` was tested, and the growth was -5.29% (active).
`CNC(=O)c1cc(Oc2ccc3nc(NC(=O)c4cc(C(F)(F)F)cc(C(F)(F)F)c4)sc3c2)ccn1` was tested, and the growth was -12.8% (active).
`NC(=S)N/N=C/c1ccc(Cl)s1` was tested, and the growth was 102%.
`C=C(C)[C@@H]1CC[C@]2(C(=O)O)CC[C@]3(C)[C@H](CC[C@@H]4[C@@]5(C)C[C@@H](CC#Cc6ccc(C(C)=O)s6)[C@H](O)C(C)(C)[C@@H]5CC[C@]43C)[C@@H]12` was tested, and the growth was 54%.
With `Cc1ccc2c(=O)cc(C(=O)Nc3sc4c(c3C(=O)NCc3cccnc3)CCCC4)oc2c1C` the growth was 88.3%.
Work on `C=CCOC(=O)C1=C(C)NC2=C(C(=O)CCC2)C1c1ccc(F)cc1` (centres undefined) yielded a growth of 87.8%.
Work on `O=C1CCCN1C1CCN(Cc2cc3ccccc3[nH]c2=O)c2ccccc21` (centres undefined) yielded a growth of 95.6%.
With `CCOC(=O)C1CSC(C)(C(=O)OCC)N1` (centres undefined) the growth was 83.8%.
For `CCN(CC)CCCOc1cccc2c1C(=O)c1cccc(OCCCN(CC)CC)c1C2=O`, the growth was 30.3%.
In the case of `COc1cc(CNC(=O)Cc2ccccc2)ccc1OCc1cn(-c2ccc(F)cc2)nn1`, the growth is reported as 104%.
For `CCN1CCN(c2nc(NCCCNc3ccnc4cc(Cl)ccc34)c3ccccc3n2)CC1`, the growth was -51.4% (active).
In the case of `COc1cccc(/C=N/N=C(N)N)c1`, the growth is reported as 122%.
With `O=C1/C(=C/c2cccc(Br)c2)COc2ccc(O)cc21` the growth was -16.7% (active).
With `CC1=C(C(=O)Nc2ccccc2)C(c2ccc3c(c2)OCCO3)NC(=O)N1` (centres undefined) the growth was 106%.
`CN1CCN(Cc2ccc(NC(=O)c3cncc(C#Cc4cnc(N)c5cccnc45)c3)cc2C(F)(F)F)CC1` was tested, and the growth was -13.9% (active).
In the case of `CCOC(=O)c1c(C(F)(F)F)n([O-])c2ccc(OC)cc2[n+]1=O`, the growth is reported as -9.6% (active).
`CCCCCCC(CC#N)(CCC)CCCC` (centres undefined) was tested, and the growth was 112%.
Work on `CCSC(SCC)c1ccc(Cl)cc1` yielded a growth of 116%.
With `COc1ccc(NC(=S)/N=c2\oc3c(OC)cccc3cc2-c2cc3ccccc3[nH]2)cc1` the growth was 93.1%.
Work on `COC(=O)/C=C1/SC(=Nc2ccc([N+](=O)[O-])cc2)N(CCc2c[nH]c3ccc(O)cc23)C1=O` yielded a growth of 32.2%.
`N#Cc1c(-c2cccc(F)c2)cc(-c2cccnc2)[nH]c1=O` showed a growth of 98%.
In the case of `NS(=O)(=O)c1ccc(-n2ncc3c(N/N=C/c4ccccc4)ncnc32)cc1`, the growth is reported as 83.1%.
For `F`, the growth was 28.1% [6.87 mM].
`O=C(Nc1ccncc1)C(=O)c1cn(S(=O)(=O)c2cccc(Cl)c2)c2ccccc12` showed a growth of 41.8%.
Compound `COc1cc2ncnc(Nc3cccc(Cl)c3F)c2cc1OC(=O)N1CCN(C)C[C@H]1C` has a growth of 102%.
For `Cc1cc(C)nc(NC(N)=NCCc2ccccc2)n1`, the growth was 56.9%.

Reference: PubChem BioAssay (NCI)
